PKA-R2B act: activators of PKA-R2B holoenzyme, primary screen, biochemical, fluorescence polarization, Cy5-IP20, human | cAMP-dependent protein kinase catalytic subunit beta (Homo sapiens) + cAMP-dependent … | PKA-R2B holoenzyme dissociation; R2B truncated from residue 108, S112A mutant; 0% DMSO only, 100% 113 µM cGMP | activation, % at 11.4 µM | 340,000 compounds, 0.079% hits | AID 504700, 2011;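 active = activation above a cutoff set at the mean over all compounds plus 3 SD, cut at about 18% in these data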;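 also: higher means more holoenzyme dissociation and a rise in polarization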
PolyA inh: polyadenylation inhibitors in yeast reporter cells, primary screen, luminescence, S. cerevisiae; S. cerevisiae SKY197-pL101 polyadenylation reporter, beta-gal luminescence; efflux-impaired pdr1/pdr3 knockout yeast; score 100 = 6 SD above DMSO; activity score, % at 12 µM; 300,000 compounds, 0.02% hits;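 active = lowest replicate activity score at least 50, where 100 means six control SD above control mean; inconclusive = lowest score under 50 but half or more replicates reach 50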;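 also: yeast exposed to compound for 9 h at 30 °C; higher score means more reporter readthrough which indicates perturbed polyadenylation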
Yeast superoxide: reduction of superoxide in aged yeast, primary screen, HTS; S. cerevisiae aged cells, superoxide DHE fluorescence; stronger effect = lower value; superoxide response (% of plate mean), % at 10 µM; 330,000 compounds, 0.18% hits; AID 2690, 2010;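 active = superoxide response under a set limit, about three screen SD below normal, cut at about 65% in these data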;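 also: yeast aged for seven days with compound at 30 °C before DHE staining; 100% = average MFI of all compound-treated wells on the plate with controls excluded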
JMJD2C inh: inhibitors of GASC-1 histone demethylase, primary screen, biochemical, fluorescence, DELFIA europium; Lysine-specific demethylase 4C (Homo sapiens), Q9H3R0; GST-JMJD2C(1-420) H3K9me3 demethylation; inhibition, % at 2.35 µM; 330,000 compounds, 0.069% hits;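 active = more than half of a compound's replicate wells show inhibition beyond 50%, single wells judged on their own value; inconclusive = some, but no more than half, of replicates pass 50% inhibition; inactive = no replicate passes 50% inhibition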;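 also: signal counts dimethyl H3K9 product captured on neutravidin plate; 0% = median of DMSO wells and 100% = 0.3 times that DMSO median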
Target sequence (Q9H3R0 1-420 limits assumed): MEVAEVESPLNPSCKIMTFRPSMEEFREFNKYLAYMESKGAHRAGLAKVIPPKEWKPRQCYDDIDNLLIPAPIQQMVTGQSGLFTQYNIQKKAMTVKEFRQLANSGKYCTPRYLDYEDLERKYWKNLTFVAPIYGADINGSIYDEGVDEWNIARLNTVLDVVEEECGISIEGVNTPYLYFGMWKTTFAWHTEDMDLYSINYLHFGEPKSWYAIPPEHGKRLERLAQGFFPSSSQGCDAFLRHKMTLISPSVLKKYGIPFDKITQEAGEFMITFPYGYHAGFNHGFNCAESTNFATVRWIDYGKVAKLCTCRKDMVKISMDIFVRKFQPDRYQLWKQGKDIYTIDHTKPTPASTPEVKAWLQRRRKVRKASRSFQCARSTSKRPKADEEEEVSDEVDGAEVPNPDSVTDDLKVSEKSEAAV
PKA-R1A activ: activators of PKA-R1A holoenzyme, primary screen, biochemical, fluorescence polarization, Cy5-IP20, bovine R1A, mouse PKAc; PKA-R1A dissociation; scaled: DMSO 0%, 113 µM cGMP 100%; cAMP-dependent protein kinase type I-alpha regulatory subunit (Bos taurus) + …; AID 504707, 2011; 340,000 compounds, 0.083% hits; activation, % at 11.4 µM;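 active = percent activation above the mean of all tested compounds plus 3 SD, cut at about 19% in these data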;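 also: higher means more PKAc released from R1A so a rise in polarization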
V-ATPase pHluor: regulators of yeast V-ATPase proton pumping, primary screen, pHLuorin cytosolic pH fluorescence. S. cerevisiae. response, % at 10 µM. 350,000 compounds, 0.37% hits; in the data active = response mostly above about 7.3%, no sharp cut-off; inactive = mostly below about 5.4%; also: actives read high
R1A FP artifact: FP signal interference without PKA proteins, confirmation, artefact control for PKA-R1A activator project, biochemical, fluorescence polarization, triplicate; shares compounds with PKA-R1A activ; Cy5-IP20 peptide alone, fluorescence polarization artifact counterscreen; activation, % at 11.4 µM; 280 compounds, 7% hits;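 active = mean activation over triplicate runs exceeds the adjusted cutoff derived for the parent primary screen, cut at about 19% in these data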;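 also: no PKA protein present so any polarization rise reflects compound interference; 0% = tracer peptide mix alone and 100% = mix with added PKA catalytic subunit; higher means stronger polarization artifact and likely false positive in parent screen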
PKA-R1A confirm: activators of PKA-R1A holoenzyme, confirmation, biochemical, fluorescence polarization, Cy5-IP20, triplicate; shares compounds with PKA-R1A activ; PKA-R1A holoenzyme dissociation; activation, % at 11.4 µM; 280 compounds, 9% hits; AID 504800, 2011;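 active = mean activation over replicate wells exceeds the adjusted hit threshold taken from the earlier primary screen, cut at about 20% in these data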;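 also: 0% = holoenzyme mix with DMSO only and 100% = cGMP-activated control wells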
Active calls of the source: *; ? = inconclusive; · = no result given. Hits are enriched below; roughly 0.78% of the tested compounds scored in any of these assays.

SMILES	PKA-R2B act	PolyA inh	Yeast superoxide	JMJD2C inh	PKA-R1A activ	V-ATPase pHluor	R1A FP artifact	PKA-R1A confirm
O=c1cc2oc3cc(O)c(O)cc3c(-c3ccccc3O)c-2cc1O	-7	·	·	·	-6	-3	·	·
O=C(Cn1cnc2c(cnn2-c2ccc(F)cc2)c1=O)N1CCN(c2ccccc2F)CC1	-2	15	96	0	-2	1	·	·
O=C(NCc1nc2ccccc2[nH]1)C1=C[C@H](c2ccc(C(F)(F)F)cc2)C[C@H](OCc2ccc(CO)cc2)O1	14	-18	102	7	20*	-4	29*	18
Cc1cccc(NS(=O)(=O)c2ccc(Oc3ccccc3)cc2)n1	-5	-12	95	-1	20*	0	3	3
CCc1cc2cc(C)ccc2nc1SCC(=O)NC1CCCC1	-14	-24	107	29	-7	-4	·	·
CC[n+]1c(P(=O)([O-])c2ccccc2)[nH]c2ccccc21	-5	9	92	3	21*	0	6	4
CCN1CCC(NC(=O)Nc2ccc(F)cc2)CC1	0	8	99	-9	-4	1	·	·
COc1ccc(C(=O)N2CCCC(Nc3ccc(C)c(C)c3)C2)c(OC)n1 (stereo not given)	12	8	111	4	23*	4	2	-4
O=C(O)c1ccc2cccnc2n1	2	1	129	-3	20*	-3	5	2
CN(CC(=O)Nc1ccc(F)cc1)C(=O)C1CCCC1	-2	·	72	-4	-3	2	·	·
O=C(CSCc1ccccc1)N1CCN(c2ccccc2)CC1	0	-9	110	1	19*	-2	1	2
COc1cc2c(c(OC)c1OC)-c1ccc(NCc3ccccc3)c(=O)cc1C(NC(C)=O)CC2 (stereo not given)	-10	·	·	·	-6	-1	·	·
O=C(Cn1nnc2c(cnn2-c2ccccc2)c1=O)N1CCN(c2ccccc2F)CC1	11	-21	108	2	19*	0	3	1
O=C(CNC(=O)c1ccccc1)NCC(=O)OCc1ccccc1Cl	·	10	109	4	·	-1	·	·
COc1ccc(CN2C(=O)c3cccnc3C2=O)cc1S(=O)(=O)N(C)Cc1ccco1	2	9	78	-6	10	3	·	·
COc1cc(C(=O)Nc2nnc(CC(=O)NCc3ccccc3)s2)cc(OC)c1OC	0	-20	97	-1	1	-3	·	·
CCC(OC(=O)c1nsc(Cl)c1Cl)C(=O)NC(C)(C)CC (stereo not given)	-7	6	88	14	-5	-1	·	·
O=C(N/N=C\c1ccc(Cl)s1)c1cccs1	-9	-7	116	13	20*	1	-3	3
CCN(CC)CCOC(=O)C(Cc1ccco1)Cc1cccc2ccccc12 (stereo not given)	-3	1	98	-6	24*	-5	1	0
CCCCC(=O)Nc1ccc(NC(=O)C2CC2)cn1	-1	13	103	4	20*	0	5	5
O=C(CCC(=O)c1ccccc1)Nc1ccc(C(=O)O)cc1	-1	-1	102	-12	19*	-3	1	-1
CNc1nc(N)c(C(=O)C23CC4CC(CC(C4)C2)C3)s1	·	-2	84	-1	·	4	·	·
CNC(=O)COC(=O)c1ccc(OCC(=O)Nc2ccccc2OC)c(OC)c1	1	5	98	2	22*	2	-3	1
CC(OC(=O)CCOc1ccccc1)C(=O)Nc1ccc(Cl)cn1 (stereo not given)	-5	6	99	7	22*	-4	-2	-2
Cc1coc2c(C)c3oc(=O)c(CCC(=O)NCc4ccccn4)c(C)c3cc12	-10	-13	95	0	20*	-1	2	1
SMILES	PKA-R2B act	PolyA inh	Yeast superoxide	JMJD2C inh	PKA-R1A activ	V-ATPase pHluor	R1A FP artifact	PKA-R1A confirm
Cc1ccc(S(=O)(=O)NC(=O)NC(C)Cc2ccccc2)cc1 (stereo not given)	2	11	92	47	22*	-2	0	-1
Cc1ccc(S(=O)(=O)NN=C2CCCc3ccccc32)cc1	-8	·	·	·	2	-3	·	·
O=C(COc1ccc(Br)cc1)NNC(=O)c1ccc(-n2cncn2)c([N+](=O)[O-])c1	2	·	136	28	11	7	·	·
COc1ccc2c(=O)c(Oc3ccc(C(=O)O)cc3)c(C(F)(F)F)oc2c1	-4	1	134	2	-17	3	·	·
Cc1ccc(NC(=O)c2cncc(Br)c2)c([N+](=O)[O-])c1	7	-9	105	-17	23*	-3	3	4
CC(OC(=O)CC1Sc2ccccc2NC1=O)C(=O)NC1CCCC1 (stereo not given)	-10	-3	98	-4	2	3	·	·
CC1C(=O)N(Cc2cn(CCC3OCCO3)nn2)CCS(=O)(=O)N1Cc1ccc(-c2ccc(F)cc2)cc1 (stereo not given)	-13	·	·	·	20*	-1	2	2
O=S(=O)(c1ccccc1F)N1CCN(Cc2cc3c(cc2Br)OCCO3)CC1	-1	·	132	3	-6	-5	·	·
CCOc1ccc(NS(=O)(=O)c2ccc(SC)cc2)cc1	-2	3	100	0	0	4	·	·
COc1ccc(OCCSc2nnc(C(C)NC(=O)c3ccccc3F)n2C)cc1 (stereo not given)	5	21	98	-5	0	5	·	·
C=CCNC(=S)N1CCC(C(=O)c2ccc(F)cc2)CC1	-7	16	103	11	-10	2	·	·
CSc1ccccc1NC(=O)CN(C)C(=O)COc1cccc2cccnc12	-6	·	97	1	-4	-1	·	·

High-throughput results (PubChem BioAssay)
